Measurements taken from PubChem BioAssay (NCATS).
“And” between values parts separate entries of the source, which are not always exact repeats. Equal entries are not always repeated. Inconclusive results are not listed. The source made the active and inactive calls. Calls come from the whole dose curve; as a rule, active = well fitted curve in the direction sought with a large enough effect; inconclusive = small, poorly fitted or top-dose-only effect, or another doubt; inactive = no such curve, though single readings can be large; an effect the other way counts as inactive or inconclusive.

Assays:
[1] = P-glycoprotein substrates identified in KB-8-5-11 adenocarcinoma cell line, qHTS therapeutic library screen (AID 1346987); note: nearly all actives have a fitted effect of over 65% in size; note: potency is the fitted concentration of half-maximal effect
Summary of the method: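 Steps: plate 500 KB-8-5-11 cells/well in DMEM + 10% FCS (colchicine removed); pin compounds in dose-response; incubate 72 h, 37 degree C, 5% CO2; add CellTiter-Glo, 5 min; read luminescence.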

[2] = qHTS of pediatric cancer cell lines to identify multiple opportunities for drug repurposing: Primary screen for TC32 cells (AID 1347089); note: nearly all actives have a fitted effect of over 60% in size
Summary of the method: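 Measured quantity: luminescence from CellTiter-Glo, reflecting metabolically active TC32 cells following 48 h of compound. Curves came straight from multi-point titrations, with 8 or 11 points in primary and 11 in confirmatory screening.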

[3] = qHTS of pediatric cancer cell lines to identify multiple opportunities for drug repurposing: Primary screen for DAOY cells (AID 1347090); note: nearly all actives have a fitted effect of over 55% in size; note: potency is the fitted concentration of half-maximal effect
Summary of the method: (§1)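 Eight- or eleven-point concentration series, 48 h treatment at 37 degrees C in growth media; readout CellTiter-Glo luminescence. Potency and efficacy were taken from the concentration-response curves.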

[4] = qHTS of pediatric cancer cell lines to identify multiple opportunities for drug repurposing: Primary screen for SJ-GBM2 cells (AID 1347091); note: potency is the fitted concentration of half-maximal effect
Summary of the method: as §1

[5] = qHTS of pediatric cancer cell lines to identify multiple opportunities for drug repurposing: Primary screen for A673 cells (AID 1347092); note: nearly all actives have a fitted effect of over 45% in size; note: potency is the fitted concentration of half-maximal effect
Summary of the method: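 Cells are plated, rested 5 h, dosed by pintool, incubated 48 h, then lysed with CellTiter-Glo and read by luminescence. DMSO is the neutral control; bortezomib at 2.3 uM final is the positive control.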

[6] = qHTS of pediatric cancer cell lines to identify multiple opportunities for drug repurposing: Primary screen for SK-N-MC cells (AID 1347093); note: potency is the fitted concentration of half-maximal effect
Summary of the method: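 Metabolically active cells were quantified by ATP-dependent luminescence (CellTiter-Glo, 15 min at room temperature) following 48 h treatment. Cells had been plated at 500-1,000 per well and settled for 5 h beforehand.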

[7] = qHTS of pediatric cancer cell lines to identify multiple opportunities for drug repurposing: Primary screen for BT-37 cells (AID 1347094); note: potency is the fitted concentration of half-maximal effect
Summary of the method: (§2)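 Viability was measured as metabolically active cells after 48 hours of treatment, read by CellTiter-Glo luminescence. Compounds were tested at multiple final concentrations, giving concentration-response curves.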

[8] = qHTS of pediatric cancer cell lines to identify multiple opportunities for drug repurposing: Primary screen for NB-EBc1 cells (AID 1347095); note: potency is the fitted concentration of half-maximal effect
Summary of the method: as §2

[9] = qHTS of pediatric cancer cell lines to identify multiple opportunities for drug repurposing: Primary screen for U-2 OS cells (AID 1347096); note: nearly all actives have a fitted effect of over 50% in size; note: potency is the fitted concentration of half-maximal effect
Summary of the method: (§3)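 Cells (500-1,000/well) in growth media were settled 5 h at 37 degrees C, then given compounds for 48 h. Viability was read as CellTiter-Glo luminescence. Primary runs used MIPE at 11 points (0.78 nM-46 µM) and NPC at 8 points (0.59 nM-46 µM); follow-ups used 11 points.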

[10] = qHTS of pediatric cancer cell lines to identify multiple opportunities for drug repurposing: Primary screen for Saos-2 cells (AID 1347097); note: nearly all actives have a fitted effect of over 40% in size; note: potency is the fitted concentration of half-maximal effect
Summary of the method: as §2

[11] = qHTS of pediatric cancer cell lines to identify multiple opportunities for drug repurposing: Primary screen for LAN-5 cells (AID 1347100); note: potency is the fitted concentration of half-maximal effect
Summary of the method: as §3

[12] = qHTS of pediatric cancer cell lines to identify multiple opportunities for drug repurposing: Primary screen for BT-12 cells (AID 1347101); note: nearly all actives have a fitted effect of over 25% in size; note: potency is the fitted concentration of half-maximal effect
Summary of the method: (§4)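 Cells (500-1,000/well) rested 5 h, then received compounds for 48 h; metabolically active cells were measured by CellTiter-Glo luminescence. Final concentrations spanned up to 46 µM (MIPE, 11-point) or 0.59 nM-46 µM (NPC, 8-point) in primary screens, 11-point in follow-ups.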

[13] = qHTS of pediatric cancer cell lines to identify multiple opportunities for drug repurposing: Primary screen for Rh18 cells (AID 1347102); note: nearly all actives have a fitted effect of over 65% in size; note: potency is the fitted concentration of half-maximal effect
Summary of the method: as §3

[14] = NS1 protein of Zika virus - qHTS assay to identify small molecule inhibitors in human HEK 293 cells (AID 1347053); note: nearly all actives have a fitted effect of over 55% in size; note: potency is the fitted concentration of half-maximal effect
Summary of the method: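 Inhibition of NS1 expression was scored in HEK 293 cells given compound 1 h ahead of MR766 virus (MOI = 0.5). Following 24 h at 37 C, two anti-NS1 antibodies generated a TR-FRET signal, scaled between uninfected and infected controls.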

[15] = qHTS of pediatric cancer cell lines to identify multiple opportunities for drug repurposing: Primary screen for NB1643 cells (AID 1347099); note: nearly all actives have a fitted effect of over 50% in size; note: potency is the fitted concentration of half-maximal effect
Summary of the method: as §2

[16] = qHTS of pediatric cancer cell lines to identify multiple opportunities for drug repurposing: Primary screen for SK-N-SH cells (AID 1347098); note: nearly all actives have a fitted effect of over 65% in size; note: potency is the fitted concentration of half-maximal effect
Summary of the method: as §4

Measured: Potency

N#Cc1cc(NC(=O)Nc2nnc(-c3ccncc3)s2)ccc1-c1cn[nH]c1
not listed: [14] | [15] | [16]
inactive: all other assays above

Cc1nc(NC(=O)N2CCC[C@@H]2C(N)=O)sc1-c1ccnc(C(C)(C)C(F)(F)F)c1
inactive: [14] | [9]
active: [1] 6.62 µM | [3] 7.43 µM | [4] 5.9 µM | [5] 9.35 µM | [6] 0.059 µM | [8] 1.48 µM | [15] 9.35 µM | [11] 5.9 µM | [13] 3.72 µM

CC(C)n1cnc2c(NCCc3ccc(O)cc3)nc(-c3csc4ccccc34)nc21
inactive: [9]
active: [1] 20.9 µM and 20.6 µM | [14] 26.4 µM | [3] 11.8 µM | [5] 1.18 µM | [6] 3.32 µM | [10] 14.8 µM | [16] 4.29 µM | [15] 3.32 µM

Cc1ccc(-n2[nH]c(C)c(N=Nc3cccc(-c4cccc(C(=O)O)c4)c3O)c2=O)cc1C
active: [3] 18.7 µM | [5] 13.3 µM | [6] 14.8 µM | [7] 19.5 µM | [8] 6.62 µM | [10] 13.3 µM
inactive: [1] | [14]

Nc1nc2c(c(=O)[nH]1)N(C=O)[C@H](CNc1ccc(C(=O)N[C@@H](CCC(=O)O)C(=O)O)cc1)CN2
active: [5] 7.43 µM | [7] 9.68 µM | [11] 10.5 µM | [12] 10.9 µM
not listed: [14] | [15]
inactive: all other assays above

Nc1nc(=O)n([C@H]2CSC(CO)O2)cc1F (stereo not given in full)
not listed: [2] | [8]
inactive: all other assays above

C#Cc1cccc(Nc2ncnc3cc(OCCOC)c(OCCO)cc23)c1
inactive: [14]
active: [1] 23.5 µM | [3] 3.72 µM | [4] 5.26 µM | [5] 0.187 µM | [7] 6.85 µM | [8] 5.26 µM | [16] 3.83 µM | [15] 1.87 µM | [11] 0.264 µM | [12] 13.7 µM

C=C1C(=O)O[C@H]2[C@@H]1CCC(C)=CCC[C@@]1(C)O[C@@H]21
active: [1] 23.5 µM | [14] 9.35 µM | [3] 9.35 µM | [4] 8.33 µM | [5] 7.43 µM | [6] 7.43 µM | [8] 5.26 µM | [10] 3.32 µM | [16] 24.1 µM | [15] 8.33 µM | [11] 7.43 µM | [12] 21.7 µM | [13] 23.5 µM

CCc1ccc(C(=O)Nc2cc(CN3CCN(C)CC3)cc(C(F)(F)F)c2)cc1C#Cc1cnc2ccnn2c1
active: [1] 8.33 µM and 3.66 µM | [14] 13.2 µM | [3] 23.5 µM | [4] 9.35 µM | [5] 9.35 µM | [6] 1.87 µM | [7] 24.3 µM | [9] 23.5 µM | [10] 14.8 µM | [16] 24.1 µM | [15] 1.18 µM | [11] 7.43 µM | [12] 27.3 µM | [13] 14.8 µM

CC(=O)N1CCN(c2ccc(OCc3nn(C)c(C)c3-c3cccc4c(CCCOc5cccc6ccccc56)c(C(=O)O)n(Cc5cccnc5)c34)cc2)CC1
active: [3] 0.118 µM | [5] 0.0743 µM | [6] 0.0235 µM | [8] 0.418 µM | [9] 3.72 µM | [10] 3.72 µM | [16] 3.83 µM | [15] 0.209 µM | [11] 0.148 µM | [12] 2.43 µM | [13] 0.59 µM
inactive: [1] | [14]

CC(C)(C)c1nc2c3cc[nH]c(=O)c3c3cc(F)ccc3c2[nH]1
active: [1] 5.17 µM | [6] 1.18 µM | [16] 9.61 µM | [11] 2.35 µM
inactive: [14] | [7] | [8] | [9] | [12] | [13]

COc1cccc2c1C(=O)c1c(O)c3c(c(O)c1C2=O)C[C@@](O)(C(=O)CO)C[C@@H]3O[C@H]1C[C@H](N)[C@H](OC2CCCCO2)[C@H](C)O1 (stereo not given in full)
inactive: [9] | [10] | [16] | [13]
active: [1] 5.26 µM | [14] 2.96 µM | [4] 1.18 µM | [5] 2.35 µM | [6] 0.833 µM | [7] 1.93 µM | [8] 0.296 µM | [11] 0.469 µM | [12] 2.43 µM

O=C(O)CCCCCC(=O)NN=C1CCCC1
not listed: [2] | [6] | [10] | [16]
inactive: all other assays above
